Laboratory results: the supplement of paper PMC8728848
The sample as a whole holds a higher share of the strongest signals than the screen did.

How the values were obtained:
Assay in all cases: glycan array binding signal (z-score within array); higher = stronger binding
Conditions in all cases: glycan notation: IUPAC condensed, linker removed
[1] = target: Fuc(a1-2)Gal(b1-3)GalNAc(b1-4)[Neu5Ac(a2-3)]Gal(b1-4)Glc
Procedure, shortened: (§1)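 The Consortium for Functional Glycomics database supplied 3228 glycan arrays, of which those lacking an available protein sequence were dropped. The binding signal, a within-array Z-score, was averaged across arrays of the same protein sequence and across linkers. Negative scores can be read as non-binding.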

[2] = target: Fuc(a1-2)Gal(b1-3)GlcNAc(b1-3)[Gal(b1-4)GlcNAc(b1-6)]Gal(b1-4)Glc
Procedure, shortened: as §1

[3] = target: Fuc(a1-2)Gal(b1-4)GlcNAc(b1-3)Gal(b1-4)GlcNAc
Procedure, shortened: as §1

[4] = target: Fuc(a1-2)Gal(b1-4)GlcNAc(b1-3)[Fuc(a1-3)[Gal(b1-4)]GlcNAc(b1-6)]Gal(b1-4)Glc
Procedure, shortened: as §1

[5] = target: Fuc(a1-2)Gal(b1-4)[Fuc(a1-3)]GlcNAc(b1-3)Gal(b1-4)[Fuc(a1-3)]GlcNAc
Procedure, shortened: as §1

[6] = target: Fuc(a1-2)[Gal(a1-3)]Gal(b1-4)GlcNAc(b1-3)[Fuc(a1-2)[Gal(a1-3)]Gal(b1-4)GlcNAc(b1-6)]GalNAc
Procedure, shortened: as §1

[7] = target: Fuc(a1-2)[Gal(a1-3)]Gal(b1-4)GlcNAc(b1-6)GalNAc
Procedure, shortened: as §1

[8] = target: Fuc(a1-2)[GalNAc(a1-3)]Gal(b1-3)GlcNAc(b1-2)Man(a1-3)[Fuc(a1-2)[GalNAc(a1-3)]Gal(b1-3)GlcNAc(b1-2)Man(a1-6)]Man(b1-4)GlcNAc(b1-4)GlcNAc
Procedure, shortened: as §1

[9] = target: Fuc(a1-2)[GalNAc(a1-3)]Gal(b1-4)GlcNAc(b1-3)Gal(b1-4)GlcNAc
Procedure, shortened: as §1

[10] = target: Fuc(a1-3)[Gal(b1-4)]GlcNAc(b1-2)Man(a1-3)[Fuc(a1-3)[Gal(b1-4)]GlcNAc(b1-2)Man(a1-6)]Man(b1-4)GlcNAc(b1-4)[Fuc(a1-6)]GlcNAc
Procedure, shortened: as §1

[11] = target: Fuc(a1-3)[Gal(b1-4)]GlcNAc(b1-6)GalNAc
Procedure, shortened: as §1

[12] = target: Gal(a1-3)Gal(b1-4)GlcNAc(b1-2)Man(a1-3)[Gal(a1-3)Gal(b1-4)GlcNAc(b1-2)Man(a1-6)]Man(b1-4)GlcNAc(b1-4)GlcNAc
Procedure, shortened: as §1

[13] = target: Gal(b1-3)[Fuc(a1-4)]GlcNAc
Procedure, shortened: as §1

[14] = target: Gal(b1-3)[Neu5Ac(a2-6)]GalNAc
Procedure, shortened: as §1

[15] = target: Gal(b1-4)GlcNAc(b1-2)Man(a1-3)[Gal(b1-4)GlcNAc(b1-2)Man(a1-6)]Man(b1-4)GlcNAc(b1-4)GlcNAc
Procedure, shortened: as §1

[16] = target: Gal(b1-4)GlcNAc(b1-2)Man(a1-3)[Gal(b1-4)GlcNAc(b1-2)Man(a1-6)][GlcNAc(b1-4)]Man(b1-4)GlcNAc(b1-4)[Fuc(a1-6)]GlcNAc
Procedure, shortened: as §1

[17] = target: Gal(b1-4)GlcNAc(b1-2)Man(a1-3)[GlcNAc(b1-4)][Gal(b1-4)GlcNAc(b1-2)Man(a1-6)]Man(b1-4)GlcNAc(b1-4)GlcNAc
Procedure, shortened: as §1

[18] = target: Gal(b1-4)GlcNAc(b1-2)Man(a1-6)Man(b1-4)GlcNAc(b1-4)GlcNAc
Procedure, shortened: as §1

[19] = target: Gal(b1-4)GlcNAc(b1-2)Man(a1-6)[GlcNAc(b1-2)Man(a1-3)]Man(b1-4)GlcNAc(b1-4)GlcNAc
Procedure, shortened: as §1

[20] = target: Gal(b1-4)GlcNAc(b1-3)Gal(b1-3)GalNAc
Procedure, shortened: as §1

[21] = target: Gal(b1-4)GlcNAc(b1-3)Gal(b1-4)GlcNAc(b1-3)Gal(b1-4)GlcNAc(b1-2)[Gal(b1-4)GlcNAc(b1-3)Gal(b1-4)GlcNAc(b1-3)Gal(b1-4)GlcNAc(b1-6)]Man(a1-6)[Gal(b1-4)GlcNAc(b1-3)Gal(b1-4)GlcNAc(b1-3)Gal(b1-4)GlcNAc(b1-2)Man(a1-3)]Man(b1-4)GlcNAc(b1-4)[Fuc(a1-6)]GlcNAc
Procedure, shortened: as §1

[22] = target: Gal(b1-4)GlcNAc(b1-3)Gal(b1-4)GlcNAc(b1-3)GalNAc
Procedure, shortened: as §1

Gal6S(b1-4)Glc = target: Gal6S(b1-4)Glc
Procedure, shortened: as §1

Gal6S(b1-4)GlcNAc = target: Gal6S(b1-4)GlcNAc
Procedure, shortened: as §1

[23] = target: GlcNAc(a1-3)Gal(b1-4)GlcNAc
Procedure, shortened: as §1

[24] = target: GlcNAc(a1-4)Gal(b1-4)GlcNAc
Procedure, shortened: as §1

[25] = target: GlcNAc(a1-4)Gal(b1-4)GlcNAc(b1-3)Gal(b1-4)Glc
Procedure, shortened: as §1

[26] = target: GlcNAc(a1-4)Gal(b1-4)GlcNAc(b1-3)Gal(b1-4)GlcNAc
Procedure, shortened: as §1

B1: SSR1 (Sclerotium rolfsii), A0A0M3KL30 (protein)
chain: TYKITVRVYQTNPDAFFHPVEKTVWKYANGGTWTITDDQHVLTMGGSGTSGTLRFHADNGESFTATFGVHNYKRWCDIVTNLAADETGMVINQQYYSQKNREEARERQLSNYQVKNAKGRNFQIVYTEAEGNDLHANLIIG
glycan array binding signal (z-score) [1]: -0.338 | glycan array binding signal (z-score) [2]: -0.321 | glycan array binding signal (z-score) [3]: -0.335 | glycan array binding signal (z-score) [4]: -0.328 | glycan array binding signal (z-score) [5]: -0.306 | glycan array binding signal (z-score) [6]: -0.325 | glycan array binding signal (z-score) [7]: -0.34 | glycan array binding signal (z-score) [8]: 0.338 | glycan array binding signal (z-score) [9]: 0.292 | glycan array binding signal (z-score) [10]: -0.33 | glycan array binding signal (z-score) [11]: -0.33 | glycan array binding signal (z-score) [12]: -0.321 | glycan array binding signal (z-score) [13]: -0.333 | glycan array binding signal (z-score) [14]: 0.823 | glycan array binding signal (z-score) [15]: -0.338 | glycan array binding signal (z-score) [16]: -0.334 | glycan array binding signal (z-score) [17]: -0.342 | glycan array binding signal (z-score) [18]: -0.337 | glycan array binding signal (z-score) [19]: 3.01 | glycan array binding signal (z-score) [20]: 1.12 | glycan array binding signal (z-score) [21]: -0.33 | glycan array binding signal (z-score) [22]: 0.602 | glycan array binding signal (z-score) (Gal6S(b1-4)Glc): -0.323 | glycan array binding signal (z-score) (Gal6S(b1-4)GlcNAc): -0.336 | glycan array binding signal (z-score) [23]: 3.12 | glycan array binding signal (z-score) [24]: 3.11 | glycan array binding signal (z-score) [25]: 3.37 | glycan array binding signal (z-score) [26]: 4.43
